Results filed as inconclusive are left out. Calls of active or inactive are those of the source. Calls follow the shape of the dose curve; as a rule, active = well fitted cell-killing curve with a large enough effect; inconclusive = small, poorly fitted or top-dose-only effect, or effect the other way; inactive = no such curve, though single readings can be large or run the other way.
Test: Viability qHTS for spleen associated tyrosine kinase inhibitor (SYKi) naive MV4-11 cells (AID 1963823); also: nearly all actives have a fitted effect of over 40% in size
Settings: MV4-11 AML viability, CellTiter-Glo luminescence, 72 h; series mostly up to 45 µM; viability (% of control): at the top concentration
In short: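 Cells: MV4-11, SYK inhibitor naive, 500 per well. Treatment: library compounds, 72 hr, 37 C, 5% CO2. Read-out: CellTiter-Glo luminescence after 10 min RT.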
Potency is read from the fitted curve at half-maximal effect.

Q: Which Potency does the source give for `C=C1C(=O)O[C@@H]2[C@H]1CC[C@H](C)C(CCC(=O)O)C2(C)O` (stereo partly drawn) here?
A: The Potency was 5.8 µM (active).

Q: For `C=C[C@H]1[C@H](O[C@@H]2O[C@H](CO)[C@@H](O)[C@H](O)[C@H]2O)OC=C(C(=O)OC)[C@H]1CCO`, which “viability (% of control)” value is on record?
A: The value was 75.5% (inactive).

Q: For `CC(C)C1C(OC(=O)/C=C/c2ccccc2)CC2(C)OC2CCC2(C)OC2C1O` (stereo not drawn), which “viability (% of control)” value is on record?
A: The value was 5.87% (inactive).

Q: With `CC1(C)CC[C@]2(C(=O)O[C@@H]3O[C@H](CO[C@@H]4O[C@H](CO)[C@@H](O)[C@H](O)[C@H]4O)[C@@H](O)[C@H](O[C@@H]4O[C@H](CO)[C@@H](O)[C@H](O)[C@H]4O)[C@H]3O)CC[C@]3(C)C(=CCC4[C@@]5(C)CC[C@H](O[C@@H]6OC[C@@H](O)[C@H](O)[C@H]6O)[C@@](C)(C(=O)O)C5CC[C@]43C)[C@@H]2C1` (stereo partly drawn) as the molecule, how does the viability (% of control) read?
A: The viability (% of control) was 83.1% [at 9.25 µM] (inactive).

Q: Which “viability (% of control)” value does the source give for `CC(=O)c1ccc2c(c1)C(O)C(C(C)(C)O)O2` (stereo not drawn) here?
A: The value was 79.4% (inactive).

Q: Which Potency does the source give for `CC(C)[C@@](O)(c1ccc2cc(OC(F)F)c(OC(F)F)cc2c1)c1cn[nH]n1` here?
A: Its Potency is 18.4 µM (active).

Q: With `COc1c/c(=C2\C=c3ccccc3=N2)[nH]/c1=C\c1[nH]c(C)cc1C` as the molecule, how does the Potency read?
A: Its Potency is 5.17 µM (active).

Q: Which “viability (% of control)” value does the source give for `COc1ccc(C(=O)CC(=O)O)c2c1C=CC(C)(C)O2` here?
A: The value was 70% (inactive).

Q: With `C=CS(=O)(=O)NC1CCN(C(=O)CNc2cc(I)c(Cl)cc2OC)CC1` as the molecule, how does the Potency read?
A: Its Potency is 3.26 µM (active).

Q: For `CC[C@H](/C=C/[C@@H](C)[C@H]1CC[C@H]2[C@@H]3CC=C4C[C@@H](O)CC[C@]4(C)[C@H]3CC[C@]12C)C(C)C`, which viability (% of control) is on record?
A: Its viability (% of control) is 82.1% [at 4.97 µM] (inactive).

Q: Which viability (% of control) does the source give for `CC1(C)CC[C@]2(C(=O)O)[C@H](O)C[C@]3(C)C(=CCC4[C@@]5(C)CC[C@H](O[C@@H]6O[C@H](CO[C@@H]7OC[C@H](O)[C@H](O)[C@H]7O[C@@H]7OC[C@@H](O)[C@H](O)[C@H]7O)[C@@H](O)[C@H](O)[C@H]6O[C@@H]6O[C@H](CO)[C@@H](O)[C@H](O)[C@H]6O)C(C)(C)C5CC[C@]43C)[C@@H]2C1` (stereo partly drawn) here?
A: The viability (% of control) was 92.2% [at 9.25 µM] (inactive).

Q: For `C=C(CCO)C(=O)OCC1OCC(OC(=O)C(=C)CCO[C@@H]2O[C@H](CO)[C@@H](O)[C@H](O)[C@H]2O)C(O)C1O` (stereo partly drawn), which “viability (% of control)” value is on record?
A: Its value is 90.6% [at 17.3 µM] (inactive).

Q: For `Nc1nc(Cl)nc2c1ncn2C1OC(CO)C(O)C1F` (stereo not drawn), which Potency is on record?
A: Its Potency is 0.116 µM (active).

Q: With `COc1c(C)c(C(=O)c2ccc(N)c(C(=O)O)c2)n2ccccc12` as the molecule, how does the Potency read?
A: The Potency was “inactive”.

Q: Which “viability (% of control)” value does the source give for `CC1CCC2(C(=O)OC3OC(CO)C(O)C(O)C3O)CCC3(C(=O)O)C(=CCC4C5(C)CCC(OC6OC(C)C(O)C(O)C6O)C(C)(C)C5CCC43C)C2C1C` (stereo not drawn) here?
A: Its value is 73.7% [at 17.3 µM] (inactive).

Q: Which “viability (% of control)” value does the source give for `COCC(c1ccc(C(F)(F)F)cc1)N1CCN(C2(C)CCN(C(=O)c3c(C)ncnc3C)CC2)CC1C` (stereo not drawn) here?
A: Its value is 53.6% (inactive).

Q: Which Potency does the source give for `Oc1ccc(Nc2nc(-c3ccc(Cl)cc3)cs2)cc1` here?
A: Its Potency is 5.8 µM (active).

Q: Which “viability (% of control)” value does the source give for `CC1(C)C[C@H]2C=C(C=O)[C@]3(C(=O)O)C[C@]3(C)[C@H]2C1` here?
A: The value was 91.1% (inactive).

Q: For `N[C@@]1(C(=O)O)CC[C@H]2[C@H](C(=O)O)[C@H]21`, which “viability (% of control)” value is on record?
A: Its value is 99.8% (inactive).

Q: With `OC[C@@]1(O)CO[C@@H](OC[C@H]2O[C@@H](OCc3ccccc3)[C@H](O)[C@@H](O)[C@@H]2O)[C@@H]1O` as the molecule, how does the “viability (% of control)” value read?
A: Its value is 82.7% [at 17.3 µM] (inactive).

Q: Which Potency does the source give for `Cc1ccc(NC(=O)c2cccc(C(C)(C)C#N)c2)cc1Nc1ccc2ncn(C)c(=O)c2c1` here?
A: Its Potency is 1.18 µM (active).

Q: With `COC(=O)C1=C(C)NC(C)=C(C(=O)OCC(C)C)C1c1ccccc1[N+](=O)[O-]` (stereo not drawn) as the molecule, how does the Potency read?
A: The Potency was 10.6 µM (active).

Q: With `CCOC(=O)OCC/C(SC(=O)OCC)=C(\C)N(C=O)Cc1cnc(C)nc1N` as the molecule, how does the “viability (% of control)” value read?
A: Its value is 51.5% (inactive).

Q: Which “viability (% of control)” value does the source give for `CC(C)(O)C1=CCC23COC(C2)C(O)(C(=O)O)CCC13` (stereo not drawn) here?
A: The value was 95.7% (inactive).

Q: For `CC(C)=CC1C[C@](C)(O)[C@@H]2[C@H]3CCC4[C@@]5(C)CC[C@H](O[C@@H]6OC[C@H](O)[C@H](O[C@@H]7O[C@H](CO[C@@H]8O[C@H](CO)[C@@H](O)[C@H](O)[C@H]8O)[C@@H](O)[C@H](O)[C@H]7O)[C@H]6O[C@@H]6O[C@@H](C)[C@H](O)[C@@H](O)[C@H]6O)C(C)(C)[C@@H]5CC[C@@]4(C)[C@@]34CO[C@@]2(C4)O1` (stereo partly drawn), which viability (% of control) is on record?
A: The viability (% of control) was 74.2% [at 9.25 µM] (inactive).

Q: Which Potency does the source give for `C=C1C(=O)OC2/C=C(\COC(C)=O)CC/C=C(\C=O)CC(OC(=O)C(C)CC)C12` (stereo not drawn) here?
A: The Potency was 1.59 µM (active).

Q: With `CC1(C)OC(=O)CC(O)C2(C)C1CC(=O)C1(C)C2C(O)CC2(C)C(c3ccoc3)OC(=O)C3OC321` (stereo not drawn) as the molecule, how does the “viability (% of control)” value read?
A: The value was 74% [at 17.3 µM] (inactive).

Q: With `Cc1ncc([N+](=O)[O-])n1CC(O)CN1CCOCC1` (stereo not drawn) as the molecule, how does the “viability (% of control)” value read?
A: Its value is 86.3% (inactive).

Source: PubChem BioAssay (NCATS)
